The values below come from PubChem BioAssay (NCI).

Each structure is given as a SMILES string. Compounds without any hit were thinned out: in the full panel of roughly 83,000, 20% have a hit.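 For each line, cells grew in 96-well plates with the test compound present at a single concentration for 48 hours.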 Unmarked numbers belong to inactive results. Active and inactive are the calls of the source. How the source made its calls: active means growth percent below 10; inactive means the rest.

Some test systems named below: SR leukemia; RPMI-8226 leukemia; OVCAR-8 ovarian; OVCAR-5 ovarian; OVCAR-4 ovarian; SK-OV-3 ovarian; IGROV1 ovarian; OVCAR-3 ovarian; HS 578T breast; NCI/ADR-RES ovarian; T-47D breast; BT-549 breast; MDA-MB-435 melanoma; SW-620 colon; MCF7 breast; HCT-116 colon; HCC-2998 colon; KM12 colon.
Assay in all cases: NCI-60 one-dose screen, 48 h (100 = growth as untreated, 0 = no growth, -100 = all killed)
Holding throughout (settings): 10 µM

For the compound `COc1cc(-c2nc3cc(Cl)c(Cl)cc3[nH]2)ccc1OCC(=O)NN`, the growth with SR leukemia was 77.4%; in the assay on RPMI-8226 leukemia it was 107%; with OVCAR-8 ovarian, 76.4%; with OVCAR-5 ovarian, 98.1%; in the assay with OVCAR-4 ovarian, 85.3%; with SK-OV-3 ovarian, 93.3%. The growth is 86.6% with IGROV1 ovarian; 93% with OVCAR-3 ovarian; 95.1% in the assay on HS 578T breast; 87.8% with NCI/ADR-RES ovarian; 66.9% in the assay on T-47D breast; 95% with BT-549 breast. The growth in the assay with MDA-MB-435 melanoma is 63.6%; in the assay on SW-620 colon, 80.9%; in the assay on MCF7 breast, 73.4%; in the assay on HCT-116 colon, 96.1%; in the assay on HCC-2998 colon, 103%; in the assay with KM12 colon, 64.6%.

Turning to `COc1ccc(CCc2nc3cc(-c4c(C)noc4C)ccc3n2CCN2CCOCC2)cc1`, the growth with SR leukemia was 39%; in the assay on RPMI-8226 leukemia, -5.7% (active); in the assay with OVCAR-8 ovarian, 34.6%; in the assay on OVCAR-5 ovarian it was 49.8%; in the assay with OVCAR-4 ovarian, 30.8%; in the assay with SK-OV-3 ovarian, 88.1%. Moreover, the growth is 48.3% in the assay on IGROV1 ovarian; 3.29% (active) in the assay on OVCAR-3 ovarian; 50.2% with HS 578T breast; 57.1% in the assay on NCI/ADR-RES ovarian; 28.2% with T-47D breast; 81.4% with BT-549 breast. Besides, the growth is 26.1% with MDA-MB-435 melanoma; 26.6% in the assay on SW-620 colon; 34.5% in the assay on MCF7 breast; 31.1% with HCT-116 colon; 47.3% with HCC-2998 colon; 33.6% with KM12 colon.

Consider `O=C(COc1ccc(-c2nc3ccccc3[nH]2)cc1)N=Nc1c(O)[nH]c2ccccc12`, for which the growth with SR leukemia is 1.13% (active); with RPMI-8226 leukemia, 71.5%; in the assay on OVCAR-8 ovarian, 78.4%; in the assay with OVCAR-5 ovarian, 116%; in the assay on OVCAR-4 ovarian, 15.5%; in the assay on SK-OV-3 ovarian, 105%. Further, the growth in the assay with IGROV1 ovarian was 99.5%; in the assay with OVCAR-3 ovarian, 62.5%; with HS 578T breast, 103%; with NCI/ADR-RES ovarian it was 108%; in the assay on T-47D breast it was 59%; in the assay on BT-549 breast, 106%. In addition, the growth in the assay on MDA-MB-435 melanoma is 69.8%; with SW-620 colon it was 85.6%; with MCF7 breast it was 42.5%; in the assay with HCT-116 colon, 40.9%; in the assay with HCC-2998 colon, 109%; in the assay with KM12 colon it was 58.2%.

`O=C(O)CCCN1C(=O)NC2(C1=O)c1ccccc1-c1ccccc12`: the growth with SR leukemia was 100%; in the assay with RPMI-8226 leukemia, 99.9%; with OVCAR-8 ovarian, 97.3%; in the assay on OVCAR-5 ovarian, 101%; with OVCAR-4 ovarian, 106%; in the assay with SK-OV-3 ovarian it was 103%. The growth in the assay on IGROV1 ovarian is 101%; in the assay with OVCAR-3 ovarian, 109%; in the assay on HS 578T breast, 93.9%; in the assay on NCI/ADR-RES ovarian, 96.8%; with T-47D breast, 89.4%; in the assay with BT-549 breast, 96.7%. In addition, the growth was 103% with MDA-MB-435 melanoma; 104% with SW-620 colon; 97.3% with MCF7 breast; 95.6% with HCT-116 colon; 101% in the assay on HCC-2998 colon; 102% in the assay on KM12 colon.

`COc1cc(Cn2c(-c3ccccc3)c(Cl)c3c2-c2oncc2CC3)cc(OC)c1`: the growth was 0.637% (active) with SR leukemia; 58.9% in the assay on RPMI-8226 leukemia; 92.8% with OVCAR-8 ovarian; 96.7% in the assay with OVCAR-5 ovarian; 76.8% with OVCAR-4 ovarian; 97.2% with SK-OV-3 ovarian. Besides, the growth with IGROV1 ovarian is 16.2%; in the assay on OVCAR-3 ovarian, 45.9%; with HS 578T breast, 52.8%; in the assay on NCI/ADR-RES ovarian, 47.6%; with T-47D breast it was 73.8%; in the assay on BT-549 breast, 87.4%. For the same compound, the growth with MDA-MB-435 melanoma is -0.829% (active); in the assay with SW-620 colon it was 15.8%; in the assay with MCF7 breast it was 102%; in the assay on HCT-116 colon, 47.5%; with HCC-2998 colon it was 84.4%; with KM12 colon, 41.7%.

Regarding `CS(=O)(=O)Nc1ccc(Nc2c3ccccc3nc3cc(Cl)ccc23)cc1`, the growth in the assay with SR leukemia is 7.92% (active); in the assay on RPMI-8226 leukemia it was 41.3%; with OVCAR-8 ovarian, 25.5%; in the assay on OVCAR-5 ovarian, 63.1%; in the assay on OVCAR-4 ovarian it was 56.7%; with SK-OV-3 ovarian, 42.6%. The growth was 29.8% in the assay with IGROV1 ovarian; 56.3% with OVCAR-3 ovarian; 81.8% with HS 578T breast; 44.8% in the assay on NCI/ADR-RES ovarian; 26.9% with T-47D breast; 52.4% in the assay with BT-549 breast. Further, the growth in the assay on MDA-MB-435 melanoma is 54.1%; in the assay with SW-620 colon, 30.4%; in the assay on MCF7 breast, 18.6%; with HCT-116 colon, 16.5%; with HCC-2998 colon it was 42.6%; in the assay on KM12 colon, 48.2%.

`COc1cc(C2C=C(c3ccc(Cl)cc3)N=C3SC(C)=CN32)cc(OC)c1OC` (centres undefined): the growth with SR leukemia was 9.45% (active); in the assay on RPMI-8226 leukemia, 47.5%; in the assay on OVCAR-8 ovarian it was 93.6%; in the assay on OVCAR-5 ovarian it was 85.2%; in the assay on OVCAR-4 ovarian it was 77.4%; in the assay on SK-OV-3 ovarian, 118%. Moreover, the growth in the assay on IGROV1 ovarian is 96.6%; with OVCAR-3 ovarian, 103%; in the assay with HS 578T breast it was 101%; in the assay on NCI/ADR-RES ovarian, 97.6%; in the assay with T-47D breast, 72.2%; in the assay with BT-549 breast it was 88.5%. The growth in the assay with MDA-MB-435 melanoma was 72.9%; in the assay with SW-620 colon it was 94.5%; in the assay on MCF7 breast, 67.6%; with HCT-116 colon it was 50.3%; with HCC-2998 colon it was 101%; with KM12 colon, 94.1%.

Consider `Oc1ccc(Cn2cc3c(c2-c2ccccc2)CCc2cnoc2-3)cc1`, for which the growth is 76.8% in the assay with SR leukemia; 82.1% in the assay with RPMI-8226 leukemia; 100% in the assay with OVCAR-8 ovarian; 105% in the assay with OVCAR-5 ovarian; 95.8% in the assay with OVCAR-4 ovarian; 94.4% in the assay on SK-OV-3 ovarian. Besides, the growth in the assay on IGROV1 ovarian is 120%; in the assay on OVCAR-3 ovarian, 107%; in the assay on HS 578T breast it was 106%; in the assay on NCI/ADR-RES ovarian it was 86.2%; in the assay on T-47D breast, 78.4%; in the assay with BT-549 breast it was 101%. The growth in the assay with MDA-MB-435 melanoma was 72.7%; with SW-620 colon, 98%; in the assay with MCF7 breast, 105%; in the assay on HCT-116 colon it was 92.7%; with HCC-2998 colon it was 102%; in the assay with KM12 colon, 91.5%.
